# Screening data from PubChem.
# Only some compounds are listed: those with a hit (about 3.3% of all), similar ones and a draw of the others.
# HTT ATP protect – Huntington cell model cytoprotection by ATP luminescence | 230,000 compounds, 0.14% hits | AID 1471 | Potency, µM (doses to about 56.4 µM), inactives show cytoprotection (ATP increase), usual class: activators | PC12 HTT-Q103 induced, cytoprotection, ATP luminescence, 40 h; further: potency means the concentration at half of the fitted maximal effect; % of control where 0% means no effect; nearly all actives have a fitted effect of over 45% in size
#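 Quantitative HTS on tebufenozide-induced (100 nM) PC12 cells expressing HTTQ103 exon 1–GFP; compounds tested as a concentration series; survival measured via cellular ATP.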
# HttQ103 aggreg – mutant huntingtin aggregation inhibition. 220,000 compounds, 1.1% hits. Potency, µM (series often up to 46.1 µM), for the others: at the highest dose activity change, negative = inhibition, actives largely listed as inhibitors. PC12 HttQ103-GFP aggregates, Acumen cytometry, 40 h. AID 1688; further: potency means the concentration at half of the fitted maximal effect; on the % scale 0 is the no-effect control and ±100 the full control effect; nearly all actives have a fitted effect of over 60% in size
#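 Ecdysone-promoter PC12 model expressing HTT exon 1 Q103 fused to GFP, induced by tebufenozide at 100 nM final. Compounds titrated; aggregates sized 1–25 µm scored on a 488 nm laser cytometer.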
# ALOX12 inhib – inhibitors of human 12-lipoxygenase (ALOX12); purified 12-hLO, xylenol orange hydroperoxide absorbance; 150,000 compounds, 0.12% hits; Potency, µM (top dose mostly 57.1 µM), for the others: at the top dose activity change, negative = inhibition, usual class: inhibitors; P18054; further: potency means the concentration at half of the fitted maximal effect; on the % scale 0 is the no-effect control and ±100 the full control effect; nearly all actives have a fitted effect of over 55% in size
#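 150 nM 12hLO, 25 mM Hepes pH 7.0 + 0.01% Triton X-100; cpd preinc 15 min RT; 40 uM arachidonic acid, 30 min RT; Fe-XO 30 min; A573/A405 ratio as read-out.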
# PNC inhibitor – blocks assembly of the perinucleolar compartment. PC3M PTB-GFP, PNC prevalence imaging, 16 h; active compounds read low. activity change (PNC), negative = inhibition, % at 10 µM. 140,000 compounds, 3.1% hits;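 active means readout at or below -70, meaning at least 70% loss of cells showing the perinucleolar compartment, a nuclear body marking cancer cells; inconclusive means readout between -30 and a set limit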;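 further: plate controls were DMSO wells for no effect and camptothecin positive control wells for full effect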
#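 Read-out is percentage of cells bearing a perinucleolar compartment, from automated 20x imaging of fixed, Hoechst-stained PC3M PTB-GFP cells. Cells were seeded 4 h, then exposed 16 h to compound (23 nl of library stock) in duplicate plates.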
# IMPase inh – IMPase inhibition in cells; 120,000 tested, under 10 active; CHO-M1 cells, IP1 accumulation, HTRF TR-FRET ratio; P97697; inhibition (IP1 accumulation), % at 46.1 µM; active means well fitted curve in the direction sought with a large enough effect in the signal ratio, not every such curve was filed as active; inconclusive means small, poorly fitted or top-dose-only effect, or a change in a side signal; inactive means no such curve, though single readings can be large or run the other way; the % refers to the signal ratio;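 further: cells stimulated with carbachol in lithium chloride buffer; plate controls were DMSO basal wells for no effect and reference inhibitor wells for full effect; higher means more IMPase inhibition seen as more IP1 and lower FRET ratio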
# Target sequence (P97697 whole entry, looked up): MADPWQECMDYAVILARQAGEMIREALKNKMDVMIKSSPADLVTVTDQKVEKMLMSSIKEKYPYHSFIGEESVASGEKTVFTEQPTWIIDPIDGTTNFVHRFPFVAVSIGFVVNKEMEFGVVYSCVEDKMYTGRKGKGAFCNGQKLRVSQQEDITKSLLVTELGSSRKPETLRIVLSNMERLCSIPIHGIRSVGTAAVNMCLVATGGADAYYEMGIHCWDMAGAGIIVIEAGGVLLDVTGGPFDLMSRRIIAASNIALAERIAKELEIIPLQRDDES
#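 Elevated IP1 in lysates lowers TR-FRET signal (665/620 ratio and 620 channel reported). Cells were CHO-M1, given carbachol (50 uM as added) plus 50mM LiCl, pH 7.4, 30 min, 37C; compounds titrated up to 46 uM; AC50 by Hill equation.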
# NPSR antagonist – antagonists of human neuropeptide S receptor cAMP signaling. Q6W5P4. CHO-NPSR cells, cAMP TR-FRET, antagonist mode. Potency, µM (series often up to 38.3 µM), for inactives: at the highest dose activity change, negative = inhibition, most hits filed as inhibitors. 220,000 compounds, 1% hits; further: potency means the concentration at half of the fitted maximal effect; on the % scale 0 is the no-effect control and ±100 the full control effect; nearly all actives have a fitted effect of over 50% in size
# Target sequence (Q6W5P4 whole entry, looked up): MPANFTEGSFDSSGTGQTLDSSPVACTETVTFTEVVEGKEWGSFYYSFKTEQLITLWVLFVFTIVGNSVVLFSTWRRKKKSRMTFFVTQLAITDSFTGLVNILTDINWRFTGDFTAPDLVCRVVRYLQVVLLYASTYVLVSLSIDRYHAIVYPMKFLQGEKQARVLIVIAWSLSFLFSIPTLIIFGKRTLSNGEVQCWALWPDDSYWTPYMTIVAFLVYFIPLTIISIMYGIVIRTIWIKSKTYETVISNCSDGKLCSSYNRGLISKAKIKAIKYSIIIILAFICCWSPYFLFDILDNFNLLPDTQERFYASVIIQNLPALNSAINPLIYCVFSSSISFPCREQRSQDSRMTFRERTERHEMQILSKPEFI
# An asterisk follows results filed as active; ? = inconclusive; . = no result given; [ ] = another dose, or the depositor's remark. Unless noted, the call rests on the fitted dose curve; in most records, active means well fitted curve in the direction sought with a large enough effect; inconclusive means small, poorly fitted or top-dose-only effect, or another doubt; inactive means no such curve, though single readings can be large; an effect the other way counts as inactive or inconclusive.
SMILES,HTT ATP protect,HttQ103 aggreg,ALOX12 inhib,PNC inhibitor,IMPase inh,NPSR antagonist
CC(=O)c1ccc(NS(=O)(=O)c2cccc(S(=O)(=O)c3ccc(Cl)cc3)c2)cc1,.,.,.,.,0.9,.
N#CC1=C(N)NC(SCc2ccc(F)cc2)=C(C#N)C12CCCCC2,-48.1%,12.6µM*,-17.4%,-1.8,9.7,-25.6%[46.1 µM]
COc1ccc([N+](=O)[O-])cc1NC(=O)Cc1ccccc1Cl,19.5%[10 µM],-11.6%,1.0%,?,.,-4.5%
CCCC1(C(=O)O)NC(c2ccccc2O)C2C(=O)N(Cc3ccccc3)C(=O)C21 (stereo not drawn),-10.1%,3.3%,-12.2%,-110.3*,7.5,11.6%[46.1 µM]
OCC(O)C(O)C(O)CO (stereo not drawn),-7.6%,-2.7%,4.6%,.,.,.
CCC(C)NC(=O)C1c2cc(OC)c(OC)cc2C(=O)N(C)C1c1ccc(OC)cc1 (stereo not drawn),7.4%[10 µM],-26.6%,1.9%,-100.0*,-7.0,-28.2%[46.1 µM]
Cc1ccc(C)c(NC(=S)NC(NC(=O)Cc2cccc3ccccc23)C(Cl)(Cl)Cl)c1 (stereo not drawn),-109.1%,-15.5%[1.84 µM],1.0%,-27.9,-2.1,7.94µM*
COc1ccc(C2NC(=O)CS2)cc1 (stereo not drawn),9.3%[10 µM],6.5%,-1.7%,-100.0*,3.5,2.3%[46.1 µM]
COc1ccc(C(=O)C2CCN(C(=S)Nc3ccc(F)cc3)CC2)cc1,2.51µM*,-31.6%,.,.,.,3.5%
COc1cc(OC)c2c(=O)c(-c3ccccc3)coc2c1,.,.,3.6%,.,.,.
CS(=O)(=O)c1ccc([C@H](O)[C@H](CF)NC(=O)C(Cl)Cl)cc1,?,8.6%[20.6 µM],1.7%[25.6 µM],.,-5.5[20.6 µM],.
COC(=O)[C@@H]1C[C@H]2CC[C@H](O)C[C@H]2N1Cc1c(F)cccc1Cl,13.0%,.,-1.5%,.,.,.
COc1ccc(CN2C3CCCC2CC(NC(=O)Nc2ccccc2C)C3)cc1 (stereo not drawn),-12.1%[10 µM],20.9%,1.2%,-100.0*,-3.3,5.4%[46.1 µM]
CCOc1cccc(-c2nnc(SCC(=O)Nc3ccc(OC)c(OC)c3)n2N)c1,2.8%,3.4%,0.5%,-108.0*,0.1,-19.4%[46.1 µM]
Cc1cnc(CNc2ncncc2-c2c(C)noc2C)cn1,-46.4%,.,.,.,.,.
CCC1(C)N(O)C(C)(C)C(c2ccc(F)cc2)=[N+]1[O-] (stereo not drawn),-5.4%[10 µM],-8.2%,-4.6%,-100.0*,-7.4,11.6%[46.1 µM]
N#CC(c1nc2ccccc2nc1N1CCOCC1)S(=O)(=O)c1ccccc1 (stereo not drawn),8.1%[10 µM],15.0%[9.22 µM],.,.,.,54.5%
NCCCCCCN,-1.3%,.,-1.1%,.,.,.
COc1cccc(-c2nc(NC3CC3)c3ccccc3n2)c1,-50.4%,.,.,.,.,.
CC(C)[C@H](Nc1ccc(S(=O)(=O)N2CCOCC2)cc1[N+](=O)[O-])C(=O)OCC(N)=O,2.4%[10 µM],8.9%,-2.5%,2.5,.,8.7%
CO/N=C(\C)CCN1CCCc2nc(C)c(C)cc21,23.8%[10 µM],.,.,.,.,.
N#CCCn1cc(C(=O)O)c(-c2cccs2)n1,-137.6%,18.8%,.,.,.,7.7%
COc1ccc(NC(=O)C2CCN(S(=O)(=O)c3ccc(OC)c(OC)c3)CC2)c(OC)c1,-3.2%[10 µM],-14.9%,-3.4%,-120.8*,-4.1,-6.6%[46.1 µM]
CCOC(=O)c1[nH]n(-c2ccc(Cl)cc2)c(=O)c1C,.,-14.5%,-15.7%,-114.2*,.,-1.1%
CCCn1c(NCc2ccc3c(c2)OCO3)nc2ccccc21,0.7%[1.9 µM],-11.1%,-27.3%,9.1,-2.5,-9.5%[46.1 µM]
SMILES,HTT ATP protect,HttQ103 aggreg,ALOX12 inhib,PNC inhibitor,IMPase inh,NPSR antagonist
COc1ccc(NC(=O)c2cccc(OC(F)F)c2)cc1Cl,-6.6%,-16.1%,-3.2%,27.3,-4.0,-4.8%[46.1 µM]
CN(c1ccc(OCC(=O)OCC(=O)Nc2c(F)c(F)c(F)c(F)c2F)cc1)S(=O)(=O)c1ccc(F)cc1,30.6%[10 µM],-8.3%,0.3%,-106.9*,.,14.7%
COc1ccccc1N=c1scc(-c2ccc(S(=O)(=O)N3CCCC3)cc2)n1C,.,.,.,.,0.0,.
O=C(Nc1ccc([N+](=O)[O-])cc1)Nc1ccc(OC(F)F)c(Cl)c1,.,11.2µM*,-12.4%,-113.4*,.,10µM*
O=C(NCC1COc2ccccc2O1)C1CCN(S(=O)(=O)c2cccc3nsnc23)CC1 (stereo not drawn),-12.7%,-7.4%,-1.8%,-85.4*,-6.3,-12.8%[46.1 µM]
COc1cc(C(=O)NCc2nnc(SCC(=O)N3CCCc4ccccc43)o2)cc(OC)c1OC,-6.9%,7.4%,.,.,.,8.1%
O=C(NCc1ccc(F)cc1)N[C@@H](Cc1ccccc1)C(=O)O,0.0%,-7.7%,-4.5%,-126.9*,-1.9,-27.5%[46.1 µM]
O=C(CN1CCN(c2ccc(F)cc2)CC1)NCC1CCCO1 (stereo not drawn),-2.2%,37.8%,-1.3%,14.4,-8.9,0.7%[46.1 µM]
CCc1cc2cc3c(cc2nc1SCC(=O)Nc1nccs1)OCO3,-96.0%,1.7%,0.3%,60.1,?,10µM*
O=C(Oc1ccc(Cl)c2cccnc12)c1cccc([N+](=O)[O-])c1,-20.8%[10 µM],-30.6%,?,?,.,-8.6%
COC(=O)c1ccc(N)c(N=CC2=C(O)CC(C)(C)CC2=O)c1,.,1.1%,-6.0%,-109.0*,.,-0.3%
CSc1ccccc1N=CC1=C(O)CC(C)(C)CC1=O,27.2%,-0.5%,-5.0%,-100.0*,-0.8,-14.3%[46.1 µM]
CCN1/C(=C/c2ccc3cccc(C)c3[n+]2CC)Sc2ccccc21,-156.7%,1.12µM*,-4.4%,?,-13.8,10µM*
CC#CC#Cc1cccc(=O)o1,-1.4%[10 µM],22.4%[9.22 µM],.,.,.,-50.7%
C/C(=N\O)C1(C)N(O)C(C)(C)C(c2ccc(F)cc2)=[N+]1[O-] (stereo not drawn),-12.3%,5.2%[9.22 µM],6.6%,51.0,1.2,6.1%[46.1 µM]
COc1ccc(C2=NNC(c3cccs3)=Nc3ccc(OC)cc32)cc1,-13.4%[1.9 µM],-22.4%,-7.2%,?,7.1,-21.0%[46.1 µM]
Cc1ccc(OCc2nc3ccccc3n2Cc2ccccc2Cl)cc1,.,.,.,.,4.4,.
CCOc1ccccc1CN1CCN(S(=O)(=O)CC)CC1,-2.4%[10 µM],10.0%,-8.0%,?,10.1,3.5%[46.1 µM]
COc1ccc(CCNc2oc(-c3cccc4ccccc34)nc2P(=O)(OC)OC)cc1OC,15.2%[10 µM],-6.4%,-1.7%,-2.0,-1.3,-12.8%[46.1 µM]
Cc1cc(=O)c2c(O)c3c(O)cc(=O)c4c3c3c(cc(O)c1c23)C(C)(C)C=4O,-253.4%,3.16µM*,.,.,.,.
NC(=O)CCn1c2ccccc2c2ccccc21,.,.,.,.,.,8.8%
